Reference: PubChem BioAssay AID1159580 (chemical genetic matrix, 2015)
Among all 5,500 compounds or so, about 2,000 (36%) were called active. Another 18% or so got no clear call; they are omitted. Cut-off read from the data, not from the text of the source: active = normalized growth mostly below about 0.91 (no sharp cut-off); inconclusive = no clear call, values can overlap the other calls; inactive = mostly above about 0.92. The list shows a part of the results.

Test: chemical genetic growth profiling, strain panel (AID 1159580);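 note: tested at 20 µM; growth read once vehicle control cultures reached saturation at 30 °C; 1 = growth at the plate median or of vehicle wells; lower values mean less growth of the strain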
Settings: growth OD

Measured: normalized growth

COc1ccc(CC2c3cc(OC)c(OC)cc3CCN2C)cc1OC (stereo unspecified)
inactive: S. cerevisiae deletion strains, locus YAL013W, strain DEP1, hits give low values 0.984 | S. cerevisiae deletion strains, locus YBR021W, strain FUR4, hits give low values 1.05 | S. cerevisiae deletion strains, locus YBR229C, strain ROT2, hits give low values 0.969 | S. cerevisiae deletion strains, locus YCL029C, strain bik1, hits give low values 0.988 | S. cerevisiae deletion strains, locus YDL035C, strain GPR1, hits give low values 0.997 | S. cerevisiae deletion strains, locus YDL074C, strain BRE1, hits give low values 0.964 | S. cerevisiae deletion strains, locus YDL101C, strain DUN1, hits give low values 0.961 | S. cerevisiae deletion strains, locus YDL134C, strain PPH21, hits give low values 0.981 | S. cerevisiae deletion strains, locus YDL185W, strain tfp1, hits give low values 0.951 | S. cerevisiae deletion strains, locus YDL192W, strain arf1, hits give low values 0.994 | S. cerevisiae deletion strains, locus YDR101C, strain arx1, hits give low values 1.01 | S. cerevisiae deletion strains, locus YDR150W, strain NUM1, hits give low values 0.974 | S. cerevisiae deletion strains, locus YDR162C, strain NBP2, hits give low values 0.941 | S. cerevisiae deletion strains, locus YDR318W, strain mcm21, hits give low values 1.02 | S. cerevisiae deletion strains, locus YDR388W, hits give low values 0.992 | S. cerevisiae deletion strains, locus YDR502C, strain sam2, hits give low values 0.974 | S. cerevisiae deletion strains, locus YEL061C, strain CIN8, hits give low values 0.988 | S. cerevisiae deletion strains, locus YER110C, hits give low values 0.987 | S. cerevisiae deletion strains, locus YER155C, strain BEM2, hits give low values 1 | S. cerevisiae deletion strains, locus YER167W, strain BCK2, hits give low values 0.997 | S. cerevisiae deletion strains, locus YGL078C, strain dbp3, hits give low values 0.976 | S. cerevisiae deletion strains, locus YGL086W, strain mad1, hits give low values 1.01 | S. cerevisiae deletion strains, locus YGL248W, strain PDE1, hits give low values 0.978 | S. cerevisiae deletion strains, locus YGR078C, strain PAC10, hits give low values 0.967 | S. cerevisiae deletion strains, locus YGR135W, strain pre9, hits give low values 0.957 | S. cerevisiae deletion strains, locus YGR229C, strain SMI1, hits give low values 0.997 | S. cerevisiae deletion strains, locus YGR252W, strain gcn5, hits give low values 1.08 | S. cerevisiae deletion strains, locus YHR030C, strain SLT2, hits give low values 1 | S. cerevisiae deletion strains, locus YHR079C, strain IRE1 (second series), hits give low values 0.99 | S. cerevisiae deletion strains, locus YHR094C, strain hxt1, hits give low values 0.988 | S. cerevisiae deletion strains, locus YHR129C, strain ARP1, hits give low values 0.987 | S. cerevisiae deletion strains, locus YHR200W, strain rpn10, hits give low values 0.982 | S. cerevisiae deletion strains, locus YIL066C, strain RNR3, hits give low values 0.971 | S. cerevisiae deletion strains, locus YIL073C, strain SPO22, hits give low values 1.02 | S. cerevisiae deletion strains, locus YIL125W, strain kgd1, hits give low values 0.983 | S. cerevisiae deletion strains, locus YIR030C, strain dcg1, hits give low values 0.979 | S. cerevisiae deletion strains, locus YJL095W, strain BCK1, hits give low values 0.985 | S. cerevisiae deletion strains, locus YJL134W, strain LCB3, hits give low values 0.993 | S. cerevisiae deletion strains, locus YJL168C, strain set2, hits give low values 0.98 | S. cerevisiae deletion strains, locus YJL187C, strain SWE1 (second series), hits give low values 0.959 | S. cerevisiae deletion strains, locus YJR043C, strain POL32, hits give low values 1.03 | S. cerevisiae deletion strains, locus YJR075W, strain HOC1, hits give low values 0.926 | S. cerevisiae deletion strains, locus YKL009W, strain mrt4, hits give low values 0.995 | S. cerevisiae deletion strains, locus YKL068W, hits give low values 0.99 | S. cerevisiae deletion strains, locus YKL085W, strain MDH1 (second series), hits give low values 0.97 | S. cerevisiae deletion strains, locus YKL085W, strain MDH1, hits give low values 0.97 | S. cerevisiae deletion strains, locus YKL190W, strain CNB1, hits give low values 0.978 | S. cerevisiae deletion strains, locus YKR001C, strain vps1, hits give low values 1 | S. cerevisiae deletion strains, locus YLR039C, strain RIC1, hits give low values 0.959 | S. cerevisiae deletion strains, locus YLR058C, strain SHM2, hits give low values 0.973 | S. cerevisiae deletion strains, locus YLR102C, strain apc9, hits give low values 0.978 | S. cerevisiae deletion strains, locus YLR262C, strain YPT6, hits give low values 0.951 | S. cerevisiae deletion strains, locus YLR268W, strain sec22, hits give low values 0.953 | S. cerevisiae deletion strains, locus YLR330W, strain CHS5, hits give low values 0.998 | S. cerevisiae deletion strains, locus YLR342W, strain FKS1 (second series), hits give low values 1.05 | S. cerevisiae deletion strains, locus YLR371W, strain rom2, hits give low values 0.993 | S. cerevisiae deletion strains, locus YLR418C, strain cdc73, hits give low values 0.955 | S. cerevisiae deletion strains, locus YML016C, strain PPZ1, hits give low values 0.988 | S. cerevisiae deletion strains, locus YML032C, strain rad52, hits give low values 1 | S. cerevisiae deletion strains, locus YML124C, strain tub3, hits give low values 0.993 | S. cerevisiae deletion strains, locus YMR078C, strain ctf18, hits give low values 0.989 | S. cerevisiae deletion strains, locus YMR223W, strain ubp8, hits give low values 0.948 | S. cerevisiae deletion strains, locus YMR263W, strain SAP30, hits give low values 0.96 | S. cerevisiae deletion strains, locus YMR307W, strain GAS1, hits give low values 1.1 | S. cerevisiae deletion strains, locus YNL067W, strain RPL9B, hits give low values 0.959 | S. cerevisiae deletion strains, locus YNL128W, strain TEP1, hits give low values 0.945 | S. cerevisiae deletion strains, locus YNL153C, strain GIM3, hits give low values 0.947 | S. cerevisiae deletion strains, locus YNL233W, strain BNI4, hits give low values 0.979 | S. cerevisiae deletion strains, locus YNL250W, strain rad50, hits give low values 0.97 | S. cerevisiae deletion strains, locus YNL271C, strain bni1, hits give low values 0.987 | S. cerevisiae deletion strains, locus YNL298W, strain CLA4, hits give low values 0.978 | S. cerevisiae deletion strains, locus YNL307C, strain MCK1, hits give low values 0.998 | S. cerevisiae deletion strains, locus YNL322C, strain KRE1, hits give low values 0.982 | S. cerevisiae deletion strains, locus YNR052C, strain pop2, hits give low values 0.991 | S. cerevisiae deletion strains, locus YOL006C, strain TOP1, hits give low values 0.936 | S. cerevisiae deletion strains, locus YOL012C, strain htz1 0.876 | S. cerevisiae deletion strains, locus YOL147C, strain pex11, hits give low values 0.991 | S. cerevisiae deletion strains, locus YOR061W, strain CKA2, hits give low values 0.964 | S. cerevisiae deletion strains, locus YOR069W, strain VPS5, hits give low values 0.994 | S. cerevisiae deletion strains, locus YOR136W, strain idh2, hits give low values 0.994 | S. cerevisiae deletion strains, locus YOR144C, strain elg1, hits give low values 0.993 | S. cerevisiae deletion strains, locus YOR184W, strain ser1, hits give low values 1.03 | S. cerevisiae deletion strains, locus YOR316C, strain cot1, hits give low values 0.975 | S. cerevisiae deletion strains, locus YPL055C, strain LGE1, hits give low values 0.935 | S. cerevisiae deletion strains, locus YPL241C, strain CIN2, hits give low values 0.99 | S. cerevisiae deletion strains, locus YPR119W, strain clb2, hits give low values 0.995 | S. cerevisiae deletion strains, locus YPR141C, strain kar3, hits give low values 0.968 | S. cerevisiae deletion strains, locus YPR163C, strain tif3, hits give low values 0.984 | S. cerevisiae deletion strains, locus YPR167C, strain met16, hits give low values 0.979 | S. cerevisiae deletion strains, strain wtn01, hits give low values 0.934 | S. cerevisiae strains, strain wild type, hits give low values 0.987
